Laboratory results from PubChem BioAssay (NCI).
Values joined by “and” are separate entries in the source; they are usually repeats but may differ in a detail not shown here. Equal entries are not always repeated. This is part of a sample that, as a whole, favours compounds with a hit. Of some 83,000 tested, about 20% had one in any assay.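 The endpoint reported here, percent growth, reads 100 for growth as untreated, 0 for no net growth and -100 for all cells dead.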 A number with no mark means an inactive call. Active and inactive are the calls of the source. The calls were made as follows: active = growth percent below 10; inactive = the rest.

tested on: MDA-MB-468 breast; test: NCI-60 one-dose screen, 48 h (100 = growth as untreated, 0 = no growth, -100 = all killed); details: 10 µM unless noted

Row | Compound | growth
1 | CCCCN(C=S)CCCC | 101%
2 | Cc1cc(NCCCNc2ccnc3cc(Cl)ccc23)nc(Nc2ccc(C(=O)N3CCCCC3)cc2)n1 | -19% (active)
3 | C/C(=C\c1ccc([N+](=O)[O-])cc1)C(=O)O | 116%
4 | CC[C@]1(O)C[C@H]2CN(CCc3c([nH]c4ccccc34)C(C(=O)OC)(c3cc4c(cc3OC)N(C)[C@H]3[C@@](O)(C(=O)OC)[C@H](OC(C)=O)[C@]5(CC)[C@@H]6C[C@@H]6CN6CC[C@]43[C@@H]65)C2)C1 (stereo not given in full) | 28.1%
5 | NC(=S)Cc1ccccc1 | 89.8%
6 | O=[N+]([O-])c1cccc2cc(S(=O)(=O)O)ccc12 | 112%
7 | NC(=O)C1(N2CCCCC2)CCN(CCCC(=O)c2ccc(F)cc2)CC1 | -10.6% (active)
8 | CCN(CC)C(=S)SCCO | 94.6%
9 | O=C1c2cc(Br)ccc2-n2c1nc1cc(Br)ccc1c2=O | 76.6%
10 | O=C(Nc1c(Cl)cc(Cl)cc1Cl)ON=C1CCCCC1 | 96.7%
11 | CCOC(=O)Nc1nc2ccc(SCC(C)C)cc2s1 | 2.1% (active)
12 | COc1cc2c(cc1OC)C(=O)/C(=C/c1cc(-c3ccc4c(c3)OCO4)n[nH]1)C2 | -26.4% (active)
13 | NC1=Nc2ccccc2N(O)N1 | 102%
14 | CCOc1ccncc1[N+](=O)[O-] | 104%
15 | CCCCCCNC(=O)Oc1ccc(/C(=C(/CC)Cc2ccccc2)c2ccc(OCCN3CCCCC3)cc2)cc1 | 86.3%
16 | CC1SC(c2cccc(Oc3ccccc3)c2)N(CCc2cccs2)C1=O (stereo not given) | -45.5% (active)
17 | CCc1ccc(/C(C#N)=C/C=C/c2ccccc2)cc1 | -13.9% (active)
18 | Clc1ccc(CCC(Cn2ccnc2)Sc2c(Cl)cccc2Cl)cc1 (stereo not given) | 36.9%
19 | CCN(CC)CCCCCCNc1cccc2cc(Br)cnc12 | 77%
20 | Cc1cc(/C=C2\SC(=Nc3ccccc3)N(C3CCCC3)C2=O)c(C)n1-c1ccc(Cl)cc1 | -84.2% (active)

Row | Compound | growth
21 | COC1OCC(O)C(O)C1O (stereo not given) | 100%
22 | Cc1oc2nc[nH]c(=O)c2c1C(=O)/C=C/c1ccc(Br)cc1 | -55.4% (active)
23 | O=C(CCCCC(=O)N/N=C\c1ccccc1O)N/N=C\c1ccccc1O | 22.4%
24 | COc1ccccc1N1CCN(C(CNS(=O)(=O)c2ccc(Cl)cc2)c2cccnc2)CC1 (stereo not given) | 98.8%
25 | COc1cc(Nc2c(C#N)cnn3cc(-c4cnn(CC(C)(C)O)c4)cc23)ccc1Cl | 65.1%
26 | CCC1CN2C(=N1)c1ccccc1-c1cc(Cl)ccc12 (stereo not given) | -7.75% (active)
27 | CC1SC(c2ccc(Cl)cc2)N(CCc2cccs2)C1=O (stereo not given) | -38.4% (active)
28 | COc1ccc(-c2nn3c(-c4ccccc4F)nnc3s2)cc1 | 6.82% (active)
29 | O=c1oc2ccc(Br)cc2c(=O)n1-c1ccc(Br)cc1F | -11.7% (active)
30 | OC(CC(c1ccccc1)c1cccc2ccccc12)(c1ccccc1)c1ccccc1 (stereo not given) | 86.3% and 84.5%
31 | NC1=C(c2nn[nH]n2)C(c2ccccc2Cl)c2ccc3ccccc3c2O1 (stereo not given) | 55.3%
32 | CN(C)c1ccc(/C=C2\Cc3c(F)ccc(Br)c3C2=O)cc1 | -29.4% (active)
33 | C#Cc1nc(Nc2cc(C)[nH]n2)c2ccccc2n1 | -23.2% (active)
34 | CCOC(=O)c1c(C)oc2ncnc(Nc3ccc(NC(=O)Nc4cccc(Cl)c4)cc3)c12 | 49.7%
35 | COc1cc(C(=O)/C=C/c2cc(-c3cc(OC)c(OC)c(OC)c3)n[nH]2)cc(OC)c1OC | -79% (active)
36 | CCOC(=O)C(O)C(O)C(=O)OCC (stereo not given) | 102%
37 | NC(=O)c1ccc(-c2cccc3c(=O)nc(N4CCOCC4)oc23)cc1 | 105%
38 | C=C1C(=O)O[C@H]2[C@H]1CC/C(CNC(=O)/C=C/c1cccc(OC)c1)=C\CC[C@@]1(C)O[C@@H]21 | -36.5% (active)
39 | COC(=O)Nc1nc2ccc(C(=O)c3ccccc3N(C)C3COC3)cc2[nH]1 | 23.8%
40 | CCS(=O)(=O)Nc1ccc(C(=O)CC2(O)C(=O)Nc3ccccc32)cc1 (stereo not given) | 95.4%
